Experimental data reported in PMC7862700, “An all-to-all approach to the identification of sequence-specific readers for epigenetic DNA modifications on cytosine”.

What was measured:
Assay in all cases: DAPPL (digital affinity profiling via proximity ligation, sequencing); 10 mM Tris-HCl pH 7.5, 50 mM NaCl, 1 mM DTT, 4% glycerol, room temperature, 30 min; GST-TFs on glutathione beads, 16-mer random dsDNA library, 0.1% formaldehyde crosslink after washing; high values mean tight binding
[1] = target: T1, FEV (Homo sapiens, UniProt Q99581 1-238); settings: protein: recombinant; tags: N-terminal GST; dsDNA, one strand shown
T1 sequence: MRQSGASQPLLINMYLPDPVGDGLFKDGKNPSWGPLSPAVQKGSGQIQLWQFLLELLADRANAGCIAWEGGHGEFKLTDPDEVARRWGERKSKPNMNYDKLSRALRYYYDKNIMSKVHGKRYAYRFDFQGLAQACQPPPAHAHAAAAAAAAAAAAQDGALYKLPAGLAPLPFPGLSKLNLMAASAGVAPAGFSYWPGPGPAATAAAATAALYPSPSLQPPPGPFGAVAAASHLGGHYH
In short: (§1)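 Each value of binding signal is a hexamer's read frequency for a factor divided by the same hexamer's frequency in the tag-only sample. Barcoded, bead-captured GST fusions of human transcription factors made in yeast were pooled with that sample and incubated with 200 nmole of a random double-stranded 16-mer DNA library in Tris/NaCl/DTT/glycerol buffer at room temperature for 30 min. Washing, 0.1% formaldehyde crosslinking, proximity ligation, PCR and Illumina NextSeq500 sequencing followed.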

[2] = target: ETV5 (Homo sapiens, UniProt P41161 1-510); settings: protein: recombinant; tags: N-terminal GST; dsDNA, one strand shown
ETV5, sequence (P41161 whole entry): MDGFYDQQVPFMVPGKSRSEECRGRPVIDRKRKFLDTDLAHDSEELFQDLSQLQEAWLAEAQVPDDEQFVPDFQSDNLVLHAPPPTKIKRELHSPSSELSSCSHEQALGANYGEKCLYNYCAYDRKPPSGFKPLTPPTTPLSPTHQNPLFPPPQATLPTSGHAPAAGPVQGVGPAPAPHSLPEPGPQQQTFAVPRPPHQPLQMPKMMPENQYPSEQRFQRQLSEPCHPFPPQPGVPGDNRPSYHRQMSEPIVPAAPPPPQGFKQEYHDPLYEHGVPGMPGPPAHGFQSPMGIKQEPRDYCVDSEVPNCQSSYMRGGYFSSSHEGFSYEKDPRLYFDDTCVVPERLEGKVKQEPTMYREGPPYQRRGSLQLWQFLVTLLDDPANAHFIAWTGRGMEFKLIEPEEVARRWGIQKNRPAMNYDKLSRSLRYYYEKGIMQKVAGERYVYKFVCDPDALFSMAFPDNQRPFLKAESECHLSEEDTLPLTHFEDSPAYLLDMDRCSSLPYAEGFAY
In short: as §1

[3] = target: HSF1 (Homo sapiens, UniProt Q00613 1-529); settings: protein: recombinant; tags: N-terminal GST; chain copies: 3; dsDNA, one strand shown
HSF1, sequence (Q00613 whole entry): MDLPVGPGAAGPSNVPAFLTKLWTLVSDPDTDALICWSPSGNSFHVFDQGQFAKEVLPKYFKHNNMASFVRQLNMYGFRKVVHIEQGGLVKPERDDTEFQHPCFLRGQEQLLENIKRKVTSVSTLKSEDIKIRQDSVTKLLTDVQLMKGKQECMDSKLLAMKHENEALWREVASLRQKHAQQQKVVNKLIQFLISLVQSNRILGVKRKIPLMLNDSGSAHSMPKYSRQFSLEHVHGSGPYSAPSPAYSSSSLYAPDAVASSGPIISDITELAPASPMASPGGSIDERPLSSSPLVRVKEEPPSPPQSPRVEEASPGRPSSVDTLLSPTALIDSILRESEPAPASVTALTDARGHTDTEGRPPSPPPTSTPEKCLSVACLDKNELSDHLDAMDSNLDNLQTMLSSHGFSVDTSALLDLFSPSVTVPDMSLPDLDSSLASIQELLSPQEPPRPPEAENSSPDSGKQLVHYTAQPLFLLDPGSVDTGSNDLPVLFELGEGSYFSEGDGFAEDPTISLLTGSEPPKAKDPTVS
In short: as §1

[4] = target: T2, SPIC (Homo sapiens, UniProt Q8N5J4 1-248); settings: protein: recombinant; tags: N-terminal GST; dsDNA, one strand shown
T2 sequence: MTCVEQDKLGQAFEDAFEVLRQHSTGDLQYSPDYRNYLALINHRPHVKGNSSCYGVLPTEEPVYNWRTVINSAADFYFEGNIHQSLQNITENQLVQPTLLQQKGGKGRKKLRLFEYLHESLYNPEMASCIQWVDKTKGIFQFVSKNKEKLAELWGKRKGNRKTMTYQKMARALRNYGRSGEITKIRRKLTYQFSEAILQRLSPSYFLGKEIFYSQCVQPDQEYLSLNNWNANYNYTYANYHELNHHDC
In short: as §1

[5] = target: ELF4 (Homo sapiens, UniProt Q99607 1-663); settings: protein: recombinant; tags: N-terminal GST; dsDNA, one strand shown
ELF4, sequence (Q99607 whole entry): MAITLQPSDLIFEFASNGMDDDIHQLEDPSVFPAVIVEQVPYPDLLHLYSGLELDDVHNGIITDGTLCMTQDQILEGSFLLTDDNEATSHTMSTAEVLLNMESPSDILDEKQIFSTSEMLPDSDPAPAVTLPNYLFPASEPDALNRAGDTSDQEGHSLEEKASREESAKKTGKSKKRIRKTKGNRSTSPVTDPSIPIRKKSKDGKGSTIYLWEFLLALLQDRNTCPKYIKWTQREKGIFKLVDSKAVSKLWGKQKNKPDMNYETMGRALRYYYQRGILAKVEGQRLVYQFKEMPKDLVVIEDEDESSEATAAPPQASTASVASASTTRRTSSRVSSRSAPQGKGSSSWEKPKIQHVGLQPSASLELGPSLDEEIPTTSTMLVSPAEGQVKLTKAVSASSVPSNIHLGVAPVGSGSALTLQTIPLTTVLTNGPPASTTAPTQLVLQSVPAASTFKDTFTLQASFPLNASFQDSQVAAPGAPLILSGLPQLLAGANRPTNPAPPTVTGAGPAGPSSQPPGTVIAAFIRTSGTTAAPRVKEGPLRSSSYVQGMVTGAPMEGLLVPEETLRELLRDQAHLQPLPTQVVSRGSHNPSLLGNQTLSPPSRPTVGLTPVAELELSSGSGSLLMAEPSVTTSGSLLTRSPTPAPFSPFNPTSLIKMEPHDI
In short: as §1

[6] = target: T3, ELK4 (Homo sapiens, UniProt P28324-2 1-405); settings: protein: recombinant; tags: N-terminal GST; dsDNA, one strand shown
T3 sequence: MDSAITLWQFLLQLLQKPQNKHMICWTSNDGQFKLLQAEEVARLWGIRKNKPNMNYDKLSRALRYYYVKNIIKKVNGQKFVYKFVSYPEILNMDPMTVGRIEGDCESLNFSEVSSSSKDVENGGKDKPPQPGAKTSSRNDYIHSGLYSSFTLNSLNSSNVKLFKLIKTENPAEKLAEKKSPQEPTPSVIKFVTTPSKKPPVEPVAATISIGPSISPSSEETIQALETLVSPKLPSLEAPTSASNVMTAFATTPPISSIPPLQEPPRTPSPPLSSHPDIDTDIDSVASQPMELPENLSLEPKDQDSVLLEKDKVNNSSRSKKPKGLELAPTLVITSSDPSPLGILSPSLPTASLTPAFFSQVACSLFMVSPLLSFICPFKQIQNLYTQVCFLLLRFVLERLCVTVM
In short: as §1

[7] = target: T4, ETV2 (Homo sapiens, UniProt O00321 1-342); settings: protein: recombinant; tags: N-terminal GST; dsDNA, one strand shown
T4 sequence: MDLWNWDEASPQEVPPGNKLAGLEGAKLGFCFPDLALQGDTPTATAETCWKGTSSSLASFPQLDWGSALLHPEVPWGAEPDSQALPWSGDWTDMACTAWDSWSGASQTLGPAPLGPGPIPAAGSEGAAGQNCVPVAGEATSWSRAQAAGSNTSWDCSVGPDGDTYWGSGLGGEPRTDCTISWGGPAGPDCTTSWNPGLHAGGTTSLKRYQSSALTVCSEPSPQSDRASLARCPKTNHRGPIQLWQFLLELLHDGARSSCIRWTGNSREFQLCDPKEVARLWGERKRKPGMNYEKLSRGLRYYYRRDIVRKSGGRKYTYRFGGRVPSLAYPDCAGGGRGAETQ
In short: as §1

[8] = target: T5, ELF3 (Homo sapiens, UniProt P78545 1-371); settings: protein: recombinant; tags: N-terminal GST; dsDNA, one strand shown
T5 sequence: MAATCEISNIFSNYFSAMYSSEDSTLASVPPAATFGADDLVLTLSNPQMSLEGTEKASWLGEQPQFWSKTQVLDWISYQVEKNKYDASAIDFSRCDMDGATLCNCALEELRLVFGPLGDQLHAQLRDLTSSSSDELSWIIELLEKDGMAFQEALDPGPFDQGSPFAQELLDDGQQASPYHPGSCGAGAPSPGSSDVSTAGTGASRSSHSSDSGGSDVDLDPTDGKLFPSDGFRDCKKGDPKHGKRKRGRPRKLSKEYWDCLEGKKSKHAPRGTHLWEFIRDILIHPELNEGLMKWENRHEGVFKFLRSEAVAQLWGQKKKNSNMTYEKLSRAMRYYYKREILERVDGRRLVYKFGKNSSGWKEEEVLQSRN
In short: as §1

[9] = target: CRX (Homo sapiens, UniProt O43186 1-299); settings: protein: recombinant; tags: N-terminal GST; dsDNA, one strand shown
CRX, sequence (O43186 whole entry): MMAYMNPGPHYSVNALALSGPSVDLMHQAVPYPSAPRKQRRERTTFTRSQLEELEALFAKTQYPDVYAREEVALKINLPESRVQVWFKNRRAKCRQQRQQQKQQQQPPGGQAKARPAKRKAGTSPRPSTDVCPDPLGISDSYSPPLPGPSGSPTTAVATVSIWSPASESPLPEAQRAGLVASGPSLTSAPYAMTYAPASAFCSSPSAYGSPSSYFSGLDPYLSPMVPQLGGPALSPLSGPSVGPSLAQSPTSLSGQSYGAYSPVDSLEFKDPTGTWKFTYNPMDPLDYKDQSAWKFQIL
In short: as §1

[10] = target: ETV1 (Homo sapiens, UniProt P50549 1-477); settings: protein: recombinant; tags: N-terminal GST; dsDNA, one strand shown
ETV1, sequence (P50549 whole entry): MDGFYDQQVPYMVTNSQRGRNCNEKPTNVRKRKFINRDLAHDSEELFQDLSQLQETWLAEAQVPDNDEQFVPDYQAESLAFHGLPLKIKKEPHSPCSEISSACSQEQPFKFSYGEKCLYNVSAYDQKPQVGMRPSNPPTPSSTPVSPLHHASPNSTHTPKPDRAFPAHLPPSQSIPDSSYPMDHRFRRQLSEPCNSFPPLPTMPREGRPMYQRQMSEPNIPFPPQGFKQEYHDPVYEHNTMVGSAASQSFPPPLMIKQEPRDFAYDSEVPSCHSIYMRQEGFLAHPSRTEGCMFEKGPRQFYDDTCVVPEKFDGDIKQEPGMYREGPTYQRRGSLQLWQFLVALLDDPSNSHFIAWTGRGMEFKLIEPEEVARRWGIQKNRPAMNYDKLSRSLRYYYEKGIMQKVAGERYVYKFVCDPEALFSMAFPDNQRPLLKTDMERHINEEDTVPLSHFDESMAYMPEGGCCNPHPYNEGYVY
In short: as §1

[11] = target: T6, ERF (Homo sapiens, UniProt P50548 1-548); settings: protein: recombinant; tags: N-terminal GST; dsDNA, one strand shown
T6 sequence: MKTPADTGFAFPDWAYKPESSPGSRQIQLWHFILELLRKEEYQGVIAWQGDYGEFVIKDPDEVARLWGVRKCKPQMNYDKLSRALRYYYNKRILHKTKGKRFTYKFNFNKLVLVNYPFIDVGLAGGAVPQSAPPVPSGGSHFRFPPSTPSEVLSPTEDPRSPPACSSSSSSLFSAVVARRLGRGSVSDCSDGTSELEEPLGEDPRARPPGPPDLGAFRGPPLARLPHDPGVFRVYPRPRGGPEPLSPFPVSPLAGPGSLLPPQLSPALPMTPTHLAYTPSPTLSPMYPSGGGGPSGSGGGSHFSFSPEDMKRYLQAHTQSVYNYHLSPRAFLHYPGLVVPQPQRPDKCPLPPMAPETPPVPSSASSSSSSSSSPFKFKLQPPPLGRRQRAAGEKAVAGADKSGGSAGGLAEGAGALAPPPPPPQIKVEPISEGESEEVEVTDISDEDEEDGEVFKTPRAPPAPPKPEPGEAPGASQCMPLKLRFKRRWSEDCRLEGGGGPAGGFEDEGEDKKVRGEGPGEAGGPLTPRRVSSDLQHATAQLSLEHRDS
In short: as §1

[12] = target: T7, ETV3L (Homo sapiens, UniProt Q6ZN32 1-361); settings: protein: recombinant; tags: N-terminal GST; dsDNA, one strand shown
T7 sequence: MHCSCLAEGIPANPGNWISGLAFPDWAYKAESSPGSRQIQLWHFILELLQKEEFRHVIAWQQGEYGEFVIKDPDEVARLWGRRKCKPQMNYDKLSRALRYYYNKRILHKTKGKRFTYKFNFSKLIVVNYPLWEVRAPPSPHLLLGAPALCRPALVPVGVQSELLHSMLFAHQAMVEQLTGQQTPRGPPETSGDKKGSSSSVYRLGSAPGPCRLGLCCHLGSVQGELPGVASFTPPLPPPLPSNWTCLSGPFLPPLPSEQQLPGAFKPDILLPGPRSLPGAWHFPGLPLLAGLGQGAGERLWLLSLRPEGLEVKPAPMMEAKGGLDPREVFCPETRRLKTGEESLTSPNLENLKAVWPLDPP
In short: as §1

[13] = target: T8, ETS2 (Homo sapiens, UniProt P15036 1-469); settings: protein: recombinant; tags: N-terminal GST; dsDNA, one strand shown
T8 sequence: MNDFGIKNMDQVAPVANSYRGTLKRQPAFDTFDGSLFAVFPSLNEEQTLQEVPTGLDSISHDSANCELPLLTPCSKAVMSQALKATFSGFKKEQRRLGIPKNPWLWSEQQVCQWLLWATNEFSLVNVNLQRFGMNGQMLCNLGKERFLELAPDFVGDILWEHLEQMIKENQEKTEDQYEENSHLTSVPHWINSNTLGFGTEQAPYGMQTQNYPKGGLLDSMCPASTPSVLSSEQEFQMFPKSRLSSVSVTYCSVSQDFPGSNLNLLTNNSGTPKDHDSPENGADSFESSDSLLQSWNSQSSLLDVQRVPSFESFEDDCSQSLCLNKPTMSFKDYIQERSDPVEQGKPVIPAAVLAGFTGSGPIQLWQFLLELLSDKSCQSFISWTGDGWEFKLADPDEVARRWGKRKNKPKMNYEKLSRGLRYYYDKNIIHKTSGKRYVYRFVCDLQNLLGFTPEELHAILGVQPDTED
In short: as §1

[14] = target: T9, SPDEF (Homo sapiens, UniProt O95238 1-335); settings: protein: recombinant; tags: N-terminal GST; dsDNA, one strand shown
T9 sequence: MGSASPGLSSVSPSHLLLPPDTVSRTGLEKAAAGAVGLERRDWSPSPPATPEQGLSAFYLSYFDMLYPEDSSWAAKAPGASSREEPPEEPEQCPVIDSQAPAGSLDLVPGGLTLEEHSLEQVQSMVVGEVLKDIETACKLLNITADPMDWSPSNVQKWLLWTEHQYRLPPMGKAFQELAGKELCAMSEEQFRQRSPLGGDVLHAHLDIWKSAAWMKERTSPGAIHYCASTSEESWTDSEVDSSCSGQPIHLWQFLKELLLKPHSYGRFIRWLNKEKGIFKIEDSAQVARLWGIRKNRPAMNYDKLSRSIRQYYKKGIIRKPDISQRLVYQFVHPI
In short: as §1

[15] = target: T10, ETV7 (Homo sapiens, UniProt Q9Y603 1-341); settings: protein: recombinant; tags: N-terminal GST; dsDNA, one strand shown
T10 sequence: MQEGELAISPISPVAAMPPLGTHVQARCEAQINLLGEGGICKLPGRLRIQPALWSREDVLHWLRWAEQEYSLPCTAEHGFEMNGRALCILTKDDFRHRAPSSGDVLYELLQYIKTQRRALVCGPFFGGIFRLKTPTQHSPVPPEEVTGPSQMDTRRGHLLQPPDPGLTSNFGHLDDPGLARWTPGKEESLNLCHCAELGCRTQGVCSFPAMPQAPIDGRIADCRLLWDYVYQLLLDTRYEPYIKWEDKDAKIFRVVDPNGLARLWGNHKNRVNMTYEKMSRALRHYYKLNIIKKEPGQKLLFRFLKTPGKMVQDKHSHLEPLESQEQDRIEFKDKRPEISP
In short: as §1

[16] = target: T11, ELF5 (Homo sapiens, UniProt Q9UKW6-2 1-255); settings: protein: recombinant; tags: N-terminal GST; dsDNA, one strand shown
T11 sequence: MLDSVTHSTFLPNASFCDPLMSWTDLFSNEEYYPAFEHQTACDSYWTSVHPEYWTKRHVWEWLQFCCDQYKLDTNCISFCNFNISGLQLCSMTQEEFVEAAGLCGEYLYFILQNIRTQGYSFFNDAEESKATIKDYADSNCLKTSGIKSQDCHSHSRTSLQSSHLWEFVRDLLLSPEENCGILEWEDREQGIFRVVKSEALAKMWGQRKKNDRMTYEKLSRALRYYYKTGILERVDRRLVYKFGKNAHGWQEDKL
In short: as §1

[17] = target: T12, ETV3 (Homo sapiens, UniProt P41162-2 1-143); settings: protein: recombinant; tags: N-terminal GST; dsDNA, one strand shown
T12 sequence: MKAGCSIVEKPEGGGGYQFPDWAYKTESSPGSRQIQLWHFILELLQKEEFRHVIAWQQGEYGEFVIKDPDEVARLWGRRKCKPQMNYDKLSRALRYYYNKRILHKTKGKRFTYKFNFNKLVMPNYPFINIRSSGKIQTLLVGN
In short: as §1

[18] = target: ETV6 (Homo sapiens, UniProt P41212 1-452); settings: protein: recombinant; tags: N-terminal GST; dsDNA, one strand shown
ETV6, sequence (P41212 whole entry): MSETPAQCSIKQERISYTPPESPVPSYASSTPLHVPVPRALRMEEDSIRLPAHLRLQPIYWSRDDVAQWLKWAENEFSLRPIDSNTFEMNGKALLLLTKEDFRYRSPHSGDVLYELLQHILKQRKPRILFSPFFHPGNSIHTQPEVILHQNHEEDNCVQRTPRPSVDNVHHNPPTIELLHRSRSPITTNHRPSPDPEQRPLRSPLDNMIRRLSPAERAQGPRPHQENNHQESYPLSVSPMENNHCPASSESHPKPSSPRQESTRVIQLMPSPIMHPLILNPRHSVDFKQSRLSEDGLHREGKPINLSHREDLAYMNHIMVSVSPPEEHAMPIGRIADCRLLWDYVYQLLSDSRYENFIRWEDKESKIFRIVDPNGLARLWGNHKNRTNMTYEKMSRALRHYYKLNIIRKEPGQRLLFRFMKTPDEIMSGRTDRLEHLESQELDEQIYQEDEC
In short: as §1

CACGTT was tested, and the binding signal [1] was 1.26 fold enrichment (6-mer frequency, TF over GST control), the binding signal [2] was 1.3 fold enrichment (6-mer frequency, TF over GST control) and the binding signal [3] was 1.11 fold enrichment (6-mer frequency, TF over GST control). For the same sequence, the binding signal [4] was 1.33 fold enrichment (6-mer frequency, TF over GST control), the binding signal [5] was 1.31 fold enrichment (6-mer frequency, TF over GST control) and the binding signal [6] was 1.29 fold enrichment (6-mer frequency, TF over GST control). For the same sequence, the binding signal [7] was 1.36 fold enrichment (6-mer frequency, TF over GST control), the binding signal [8] was 1 fold enrichment (6-mer frequency, TF over GST control) and the binding signal [9] was 1.08 fold enrichment (6-mer frequency, TF over GST control). For the same sequence, the binding signal [10] was 1.21 fold enrichment (6-mer frequency, TF over GST control), the binding signal [11] was 1.36 fold enrichment (6-mer frequency, TF over GST control) and the binding signal [12] was 1.21 fold enrichment (6-mer frequency, TF over GST control). The binding signal [13] was 1.3 fold enrichment (6-mer frequency, TF over GST control), the binding signal [14] was 1.18 fold enrichment (6-mer frequency, TF over GST control) and the binding signal [15] was 1.35 fold enrichment (6-mer frequency, TF over GST control). The binding signal [16] was 1.12 fold enrichment (6-mer frequency, TF over GST control), the binding signal [17] was 1.19 fold enrichment (6-mer frequency, TF over GST control) and the binding signal [18] was 1.27 fold enrichment (6-mer frequency, TF over GST control).
